Sampled rows, rich in hits. Any-hit rate of the full collection: about 21%.
CHX counter = counter-screen for Shiga toxin inhibitors: cycloheximide protein synthesis inhibition | cell reporter, cycloheximide protein synthesis inhibition counterscreen | max response, % | 300,000 tested, 12% active; in the data active = max response mostly above about 13%, no sharp cut-off; inactive = mostly below about 14%; note: read at 38.3 µM for the half of the compounds with a filed dose
Shiga toxin inh = inhibitors of Shiga toxin in Vero cells; Vero cells, Shiga toxin protein synthesis inhibition reporter; inhibition, % at 38.7 µM; 290,000 tested, 9.2% active; AID 2315; in the data active = inhibition mostly above about 28%, no sharp cut-off; inactive = mostly below about 43%
NS1 inh = influenza NS1 inhibition. 270,000 tested, 0.4% active. AID 2326. Potency, µM (top dose mostly 46.1 µM); calls by dose curve; note: actives are rising curves; nearly all actives have a fitted effect of over 50% in size
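Compounds were scored for reversing the slow growth caused by influenza A NS1 in S. cerevisiae, measured by optical density at 600 nm. Assay medium contained 2% galactose at pH 6.0; NS1-free yeast of the same strain were the positive control.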
Giardia FBPA inh = blocks Giardia fructose-bisphosphate aldolase activity. A8B2U2. Potency, µM (doses to about 59.6 µM), most hits filed as inhibitors. 290,000 tested, 0.71% active. purified Giardia FBPA. AID 2451; note: nearly all actives have a fitted effect of over 55% in size
Target sequence (A8B2U2 whole entry, looked up): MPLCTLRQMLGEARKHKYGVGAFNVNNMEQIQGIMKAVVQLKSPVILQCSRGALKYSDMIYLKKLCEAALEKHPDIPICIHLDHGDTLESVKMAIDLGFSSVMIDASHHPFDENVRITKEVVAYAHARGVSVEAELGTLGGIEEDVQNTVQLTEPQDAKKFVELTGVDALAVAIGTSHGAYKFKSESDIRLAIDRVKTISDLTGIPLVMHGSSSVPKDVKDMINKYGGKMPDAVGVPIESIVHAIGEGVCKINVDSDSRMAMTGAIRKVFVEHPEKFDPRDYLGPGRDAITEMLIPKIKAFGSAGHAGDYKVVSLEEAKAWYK
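40 nM FBPA preincubated 10 min at RT with compound (up to 57.5 uM final), then substrate plus GAPDH/TPI/NAD/arsenate coupling and diaphorase/resazurin added. Fluorescence read after 20 min at RT, 525/598 nm.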
Pf growth 48h = inhibits P. falciparum growth in the first generation, 48 h; P. falciparum luciferase growth in erythrocytes, 48 h; Potency, µM (doses to about 28.7 µM), actives largely listed as inhibitors; 310,000 tested, 5.9% active
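In quantitative HTS format, infected erythrocytes bearing luciferase-reporter parasites were treated for a single generation at 37 C. Luminescence after adding detection reagent served as the growth measure.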
Pf growth 96h = inhibits malaria parasite growth, 96 h; P. falciparum luciferase reporter growth, 96 h; Potency, µM (titrated, usually from 28.7 µM), actives largely listed as inhibitors; 320,000 tested, 6.9% active
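96 h incubation, 37 C, 5% CO2, of luciferase-reporter P. falciparum-infected RBCs (2% hematocrit, 0.05% parasitemia final) with test compounds; endpoint luminescence.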
Numbers stand for hits; i = inactive; ? = inconclusive; nt = not tested or not shown; [ ] = another dose, or the depositor's remark. Unless noted, calls come from the whole dose curve; as a rule, active = well fitted curve in the direction sought with a large enough effect; inconclusive = small, poorly fitted or top-dose-only effect, or another doubt; inactive = no such curve, though single readings can be large; an effect the other way counts as inactive or inconclusive.

SMILES	CHX counter	Shiga toxin inh	NS1 inh	Giardia FBPA inh	Pf growth 48h	Pf growth 96h
Oc1ccccc1CN1CCC(C(O)(c2ccccc2)c2ccccc2)CC1	i	i	i	i	7.38µM	i
COc1ccc(C)cc1NC(=O)c1cc2ccccc2cc1OCC(=O)NCc1ccco1	30	i	?	i	nt	?
O=C(c1ccc(Cl)cc1)c1cnc(-c2ccccc2)s1	i	i	?	i	i	i
O[C@@H]1[C@@H](O)C=C2CCN3Cc4cc5c(cc4[C@H]1C23)OCO5 (stereo partly specified)	nt	nt	nt	nt	0.33µM	0.29µM
COc1ccc(S(=O)(=O)N2CCCCC2)cc1NCC(=O)Nc1ccc(C)cc1	i	i	i	i	i	i
CN(C)c1ccc(-c2c(C3C4C=CCCC4(C)C(=O)N3Cc3ccccc3)ccc3ccccc23)cc1 (stereo unspecified)	i	i	nt	i	nt	nt
CC(C)[N+](C)(C)CC#CC(O)(c1ccccc1)c1ccccc1	i	i	i	i	i	i
O=C(Nc1cc(Cl)cc(Cl)c1)c1cccc(OC(F)F)c1	14.9	i	i	i	nt	?
CC1(C)C(C=C(Cl)Cl)C1C(=O)N1CCN(Cc2ccccc2)CC1 (stereo unspecified)	i	i	i	i	i	i
COCCNC(=O)C1(CC(C)C)C=CCN1C(=O)OC (stereo unspecified)	nt	nt	nt	i	nt	nt
Cc1ccc(NC(=O)COC(=O)CSC(=S)N2CCOCC2)cc1	27.1	i	i	i	i	?
Cc1cc(OCc2cc(C(=O)N3CCCCCC3)no2)cc(C)c1Cl	61	128	i	nt	i	?
Cc1cccc(NC(=S)NNC(=S)NC2CCCCC2)c1C	16	44	i	i	i	i[5.75 µM]
Cn1cnnc1SCC(=O)N1c2ccccc2-c2c(ssc2=S)C1(C)C	i	i	i	i	i	nt
COc1ccccc1C1N=C(c2ccccc2C)NO1 (stereo unspecified)	44.3	122.5	i	i	i	i
COC(=O)C1=C(C(=O)OC)[C@@H]2N(C)c3ccccc3[C@@]23C[C@@H](C(=O)OC)N(S(=O)(=O)c2ccc(OC)cc2)C3=N1	nt	nt	nt	i[12.9 µM]	nt	nt
O=[N+]([O-])c1cccnc1Oc1ccc(F)cc1	i	i	i	i	i	?
COc1cccc(NC(=O)[C@H](NC(=O)[C@@H]2Cc3ccccc3CN2)c2ccccc2)c1	30	i	i	nt	?	?
COCCN(C(=O)c1sc2ccccc2c1Cl)c1c(N)n(CC(C)C)c(=O)[nH]c1=O	nt	nt	nt	nt	i	i
c1ccc(Cn2cnc3ccccc32)cc1	i	i	i	i	i	8.3µM
CCCN(CCC)C(=O)c1cc(-c2ccc3c(c2)OCO3)nc2ccccc12	i	i	i	i	nt	1.65µM
CCc1ccc(NC(=O)Nc2ccon2)cc1	68.4	61.6	i	i	i	?
COc1cccc(Nc2nc3ccccc3nc2NS(=O)(=O)c2cccs2)c1	i	i	i	i	i	?
CCc1ccc2c(CN(C)Cc3ccccc3OC)cc(=O)oc2c1	19	i	i	?	i[0.00184 µM]	i
CCN1CCN(c2ccc(S(=O)(=O)N3CCOCC3)cc2NC(=O)C(C)Oc2cccc(Cl)c2)CC1 (stereo unspecified)	nt	nt	nt	nt	10µM	?
SMILES	CHX counter	Shiga toxin inh	NS1 inh	Giardia FBPA inh	Pf growth 48h	Pf growth 96h
CC(C)Cc1nc2sc3c(c2c(=O)n1N)CC(C)(C)OC3	i	i	i	i	i	i
COc1ccc(-c2cc(C(=O)Nc3ccc(C(N)=O)cc3)c3ccccc3n2)cc1	16	65	i	i	i	?
Clc1cccc(-c2cc3nc4c(c(N5CCNCC5)n3n2)CCCC4)c1	31	i	i	i	i	i
CC(C)c1ccc(NC(=S)NN2C(C)CCCC2C)cc1 (stereo unspecified)	i	i	nt	i	?	6.6µM
CC(Sc1nnc(-c2ccc(Cl)cc2)n1N)C(=O)NCC1CCCO1 (stereo unspecified)	nt	nt	nt	nt	i	i
CC(C)C[C@H](NC(=O)c1nc[nH]c1C(=O)NC1CCN(C(=O)OC(C)(C)C)CC1)C(=O)OC(C)(C)C	i	i	i	?	1.47µM	2.33µM
CCCNC1=C(N(C(C)=O)c2cccc(F)c2)C(=O)c2ccccc2C1=O	i	i	i	?	i	i
CC1C(=NO)C(C)C(c2ccccc2)NC1c1ccccc1 (stereo unspecified)	i	i	i	i	i	nt
CCCc1nc2oc3c(Cl)ncnc3c2c2c1CCCC2	i	i	i	i	i	i
O=c1cnc2ccccc2n1Cc1ccc(Br)cc1	17.8	55.5	i	i	i	i
COC(=O)C(C)NC(=O)C12CC3CC(C1)CC(c1ccc(C)cc1)(C3)C2 (stereo unspecified)	i	i	i	i	i	?
O=C(NCc1ccccc1Cl)c1cc2c(s1)CS(=O)(=O)C2	i	i	i	nt	i	i
CC1Cc2ccccc2N1C(=O)CCNS(=O)(=O)c1cccc2nsnc12 (stereo unspecified)	i	i	i	i	i	2.6µM
O=[N+]([O-])c1ccccc1N/N=C\c1ccccc1F	48	51	i	i	i	i
COc1ccc2c3c(cccc13)C(=O)CC2	i	i	i	i	i	i
Cc1ccccc1-c1nc(-c2ccc(Br)o2)no1	43.5	97.3	i	i	i	i
C[C@H]1CN=C(N(C)C)N1CCCC1CCCCC1	nt	nt	nt	nt	?	i
OC(Cn1c2ccccc2c2ccccc21)C[n+]1cccc2ccccc21 (stereo unspecified)	i	i	i	i	6.6µM	3.3µM
CCN(c1ccccc1)S(=O)(=O)c1cccc(C(=O)N2CCN(S(=O)(=O)c3ccccc3)CC2)c1	i	i	i	nt	?	8.3µM
O=C(Nc1cccc([N+](=O)[O-])c1)c1ccc2nsnc2c1	i	i	i	nt	i	13µM
CO[C@@H](CCO)C[C@H]1O[C@H](C(=O)OC(C)C)CC[C@@H]1C	nt	nt	nt	i	nt	nt
O=c1[nH]c(CSc2ccccn2)nc2ccccc12	43	119	nt	i	i	i
Cc1c(C(=S)Nc2ccccc2)cnn1-c1ccc([N+](=O)[O-])cc1	i	i	i	i	i	?
Cc1cccc(-c2noc(CNS(=O)(=O)c3ccccc3)n2)c1	18	i	i	i	i	i
Cc1ccccc1NC(=O)CC1C(=O)Nc2ccccc2N1CC(=O)N(C)C1CCS(=O)(=O)C1 (stereo unspecified)	nt	nt	nt	nt	i	i
Cc1ccc(OCCNC(=O)c2ccccc2O)cc1	12	i	i	i	?	?

Source: PubChem
